Data published in PubChem BioAssay AID686949 (The Scripps Research Institute Molecular Screening Center, 2013).
In all, about 3,200 compounds went through this assay and about 2,200 (69%) were called active.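 The calls were made as follows: active = activation, as change over the incubation, above the mean of all tested compounds plus 3 SD (cut at about 13% in these data); inactive = the rest.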 So high a share suggests a set chosen from earlier hits. The list is a sample of the results.

Target: Kallikrein-7 (Homo sapiens) (UniProt P49862)
Sequence (P49862 whole entry, looked up): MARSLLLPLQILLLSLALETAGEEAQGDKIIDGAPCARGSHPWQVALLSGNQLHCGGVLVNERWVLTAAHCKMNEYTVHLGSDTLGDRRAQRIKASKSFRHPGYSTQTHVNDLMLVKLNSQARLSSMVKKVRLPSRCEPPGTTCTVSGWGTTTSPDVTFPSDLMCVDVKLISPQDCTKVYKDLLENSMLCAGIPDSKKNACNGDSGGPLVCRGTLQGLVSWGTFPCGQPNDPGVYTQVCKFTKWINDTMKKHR
Test: proKLK7 zymogen activators, confirmation, biochemical, fluorescence intensity, triplicate (AID 686949)
Conditions: purified proKLK7, EDANS-DABCYL substrate fluorescence; at 7 µM; active compounds read high

**Q.** For `COc1cccc(-c2nc3ccc(N4CCN(C)CC4)cc3[nH]2)c1`, which activation is on record?
**A.** 64% (active)

**Q.** With `CCOC(=O)c1c(N)n(CCN2CCOCC2)c2nc3ccccc3nc12` as the compound, how does the activation read?
**A.** 27.8% (active)

**Q.** For `Cc1nc2ccc(N3CCN(C)CC3)cc2nc1C`, which activation is on record?
**A.** 16.1% (active)

**Q.** How did the activation turn out when `CCOc1ccc(-c2cc(C)[n+](CCN(CC)CC)c(-c3ccc(OCC)cc3)c2)cc1` was run?
**A.** 19.2% (active)
